# Key:
# Assay in all cases: DAPPL (digital affinity profiling via proximity ligation, sequencing); 10 mM Tris-HCl pH 7.5, 50 mM NaCl, 1 mM DTT, 4% glycerol, room temperature, 30 min; GST-TFs on glutathione beads, 16-mer random dsDNA library, 0.1% formaldehyde crosslink after washing; high values mean tight binding
# FEV = molecular target: T1, FEV (Homo sapiens, UniProt Q99581 1-238); details: protein: recombinant; tags: N-terminal GST; dsDNA, one strand shown
# T1 sequence: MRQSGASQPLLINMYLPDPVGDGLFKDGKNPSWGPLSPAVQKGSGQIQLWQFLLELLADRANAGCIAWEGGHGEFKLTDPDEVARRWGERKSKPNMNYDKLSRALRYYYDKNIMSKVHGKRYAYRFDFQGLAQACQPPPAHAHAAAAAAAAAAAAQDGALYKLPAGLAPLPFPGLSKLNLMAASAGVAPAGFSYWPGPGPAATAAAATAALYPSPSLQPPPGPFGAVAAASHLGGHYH
# Outline: (§1)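 Each value of binding signal is a hexamer's read frequency for a factor divided by the same hexamer's frequency in the tag-only sample. Barcoded, bead-captured GST fusions of human transcription factors made in yeast were pooled with that sample and incubated with 200 nmole of a random double-stranded 16-mer DNA library in Tris/NaCl/DTT/glycerol buffer at room temperature for 30 min. Washing, 0.1% formaldehyde crosslinking, proximity ligation, PCR and Illumina NextSeq500 sequencing followed.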
# ETV5 = ETV5 (Homo sapiens, UniProt P41161 1-510); details: protein: recombinant; tags: N-terminal GST; dsDNA, one strand shown
# Chain of ETV5 (P41161 whole entry): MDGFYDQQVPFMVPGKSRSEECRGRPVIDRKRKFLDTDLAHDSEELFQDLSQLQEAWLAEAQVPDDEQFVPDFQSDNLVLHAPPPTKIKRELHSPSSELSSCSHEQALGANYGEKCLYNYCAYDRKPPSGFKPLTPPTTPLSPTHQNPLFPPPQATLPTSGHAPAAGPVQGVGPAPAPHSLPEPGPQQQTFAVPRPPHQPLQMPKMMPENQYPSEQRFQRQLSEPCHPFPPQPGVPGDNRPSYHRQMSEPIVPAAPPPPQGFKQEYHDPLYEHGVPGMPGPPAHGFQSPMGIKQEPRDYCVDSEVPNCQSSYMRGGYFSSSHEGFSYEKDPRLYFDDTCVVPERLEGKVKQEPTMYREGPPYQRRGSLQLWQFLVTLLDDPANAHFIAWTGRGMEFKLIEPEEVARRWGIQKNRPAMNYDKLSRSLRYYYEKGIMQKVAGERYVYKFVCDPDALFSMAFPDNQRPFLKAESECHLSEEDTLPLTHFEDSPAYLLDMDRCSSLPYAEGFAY
# Outline: as §1
# HSF1 = HSF1 (Homo sapiens, UniProt Q00613 1-529); details: protein: recombinant; tags: N-terminal GST; chain copies: 3; dsDNA, one strand shown
# Chain of HSF1 (Q00613 whole entry): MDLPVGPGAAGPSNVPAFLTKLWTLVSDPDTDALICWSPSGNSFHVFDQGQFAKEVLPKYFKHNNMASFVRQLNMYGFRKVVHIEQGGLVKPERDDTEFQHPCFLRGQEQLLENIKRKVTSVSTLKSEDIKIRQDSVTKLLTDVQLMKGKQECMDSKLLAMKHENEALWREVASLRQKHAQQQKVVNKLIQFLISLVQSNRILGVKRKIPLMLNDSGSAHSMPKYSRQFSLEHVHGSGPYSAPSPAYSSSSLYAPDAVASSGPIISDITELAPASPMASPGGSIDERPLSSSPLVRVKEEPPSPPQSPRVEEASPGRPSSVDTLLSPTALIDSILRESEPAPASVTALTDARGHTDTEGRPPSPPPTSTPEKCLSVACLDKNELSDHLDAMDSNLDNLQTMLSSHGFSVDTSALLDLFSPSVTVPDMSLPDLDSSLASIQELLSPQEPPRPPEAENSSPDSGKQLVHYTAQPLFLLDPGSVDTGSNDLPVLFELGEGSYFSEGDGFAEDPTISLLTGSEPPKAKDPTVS
# Outline: as §1
# SPIC = molecular target: T2, SPIC (Homo sapiens, UniProt Q8N5J4 1-248); details: protein: recombinant; tags: N-terminal GST; dsDNA, one strand shown
# T2 sequence: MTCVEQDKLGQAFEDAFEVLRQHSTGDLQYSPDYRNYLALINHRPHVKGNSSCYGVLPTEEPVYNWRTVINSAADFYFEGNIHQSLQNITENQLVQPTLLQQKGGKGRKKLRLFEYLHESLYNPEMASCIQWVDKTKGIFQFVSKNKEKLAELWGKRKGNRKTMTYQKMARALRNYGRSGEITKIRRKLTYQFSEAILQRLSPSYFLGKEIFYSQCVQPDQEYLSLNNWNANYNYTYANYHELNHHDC
# Outline: as §1
# ELF4 = ELF4 (Homo sapiens, UniProt Q99607 1-663); details: protein: recombinant; tags: N-terminal GST; dsDNA, one strand shown
# Chain of ELF4 (Q99607 whole entry): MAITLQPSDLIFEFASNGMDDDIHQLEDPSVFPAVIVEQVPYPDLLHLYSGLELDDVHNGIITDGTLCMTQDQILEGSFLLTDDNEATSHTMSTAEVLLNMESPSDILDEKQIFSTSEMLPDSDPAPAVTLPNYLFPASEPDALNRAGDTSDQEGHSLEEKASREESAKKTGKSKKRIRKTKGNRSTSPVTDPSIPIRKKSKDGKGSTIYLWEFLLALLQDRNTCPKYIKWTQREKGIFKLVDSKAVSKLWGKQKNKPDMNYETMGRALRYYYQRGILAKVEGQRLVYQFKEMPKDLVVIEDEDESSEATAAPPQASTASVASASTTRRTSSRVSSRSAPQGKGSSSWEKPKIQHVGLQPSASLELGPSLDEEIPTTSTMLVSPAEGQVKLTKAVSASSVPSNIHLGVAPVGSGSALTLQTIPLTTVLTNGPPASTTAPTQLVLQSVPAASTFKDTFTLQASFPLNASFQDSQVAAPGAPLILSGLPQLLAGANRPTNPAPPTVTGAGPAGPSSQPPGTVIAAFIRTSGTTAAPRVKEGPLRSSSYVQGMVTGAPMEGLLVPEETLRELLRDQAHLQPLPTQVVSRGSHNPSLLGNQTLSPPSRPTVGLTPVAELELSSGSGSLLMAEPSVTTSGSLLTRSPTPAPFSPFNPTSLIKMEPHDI
# Outline: as §1
# ELK4 = molecular target: T3, ELK4 (Homo sapiens, UniProt P28324-2 1-405); details: protein: recombinant; tags: N-terminal GST; dsDNA, one strand shown
# T3 sequence: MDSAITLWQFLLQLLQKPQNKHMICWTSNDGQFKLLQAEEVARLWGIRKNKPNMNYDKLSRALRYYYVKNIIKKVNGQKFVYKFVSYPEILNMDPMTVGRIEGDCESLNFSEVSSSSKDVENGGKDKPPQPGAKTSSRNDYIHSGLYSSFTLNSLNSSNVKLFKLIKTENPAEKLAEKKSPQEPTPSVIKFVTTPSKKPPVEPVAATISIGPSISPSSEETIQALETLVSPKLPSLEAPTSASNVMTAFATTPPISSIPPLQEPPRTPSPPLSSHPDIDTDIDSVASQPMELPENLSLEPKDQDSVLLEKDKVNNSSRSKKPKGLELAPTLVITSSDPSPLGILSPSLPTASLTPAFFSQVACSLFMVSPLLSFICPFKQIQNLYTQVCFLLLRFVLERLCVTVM
# Outline: as §1
# ETV2 = molecular target: T4, ETV2 (Homo sapiens, UniProt O00321 1-342); details: protein: recombinant; tags: N-terminal GST; dsDNA, one strand shown
# T4 sequence: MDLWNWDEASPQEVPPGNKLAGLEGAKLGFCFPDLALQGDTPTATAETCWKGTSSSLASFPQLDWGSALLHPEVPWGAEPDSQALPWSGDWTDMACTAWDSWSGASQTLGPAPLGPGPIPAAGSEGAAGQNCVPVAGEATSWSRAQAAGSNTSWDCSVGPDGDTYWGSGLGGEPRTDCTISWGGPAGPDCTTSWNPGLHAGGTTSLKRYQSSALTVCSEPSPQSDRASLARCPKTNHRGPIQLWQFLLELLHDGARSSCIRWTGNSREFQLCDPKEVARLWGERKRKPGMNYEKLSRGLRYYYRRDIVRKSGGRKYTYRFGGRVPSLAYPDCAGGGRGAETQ
# Outline: as §1
# ELF3 = molecular target: T5, ELF3 (Homo sapiens, UniProt P78545 1-371); details: protein: recombinant; tags: N-terminal GST; dsDNA, one strand shown
# T5 sequence: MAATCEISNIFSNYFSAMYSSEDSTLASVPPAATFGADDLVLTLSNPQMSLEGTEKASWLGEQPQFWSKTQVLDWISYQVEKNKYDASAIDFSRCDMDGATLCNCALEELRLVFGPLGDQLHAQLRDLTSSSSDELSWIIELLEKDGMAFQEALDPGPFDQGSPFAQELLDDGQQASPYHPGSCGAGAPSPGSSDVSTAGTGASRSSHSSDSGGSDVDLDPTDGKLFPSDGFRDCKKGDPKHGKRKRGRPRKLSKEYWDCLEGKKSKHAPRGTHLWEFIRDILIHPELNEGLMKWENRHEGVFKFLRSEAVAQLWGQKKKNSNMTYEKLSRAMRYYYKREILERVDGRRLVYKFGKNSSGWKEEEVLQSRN
# Outline: as §1
# CRX = CRX (Homo sapiens, UniProt O43186 1-299); details: protein: recombinant; tags: N-terminal GST; dsDNA, one strand shown
# Chain of CRX (O43186 whole entry): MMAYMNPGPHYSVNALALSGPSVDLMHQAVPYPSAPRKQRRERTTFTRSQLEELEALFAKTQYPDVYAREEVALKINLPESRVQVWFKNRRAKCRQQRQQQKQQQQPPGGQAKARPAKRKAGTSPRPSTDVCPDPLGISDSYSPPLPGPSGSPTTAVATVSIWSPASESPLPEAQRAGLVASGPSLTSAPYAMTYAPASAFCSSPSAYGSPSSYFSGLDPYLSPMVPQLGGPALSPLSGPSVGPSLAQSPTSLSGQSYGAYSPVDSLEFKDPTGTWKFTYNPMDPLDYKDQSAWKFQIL
# Outline: as §1
sequence,measurement,setting,value
CTGACT,binding signal,FEV,"1.32 fold enrichment (6-mer frequency, TF over GST control)"
same,binding signal,ETV5,"1.23 fold enrichment (6-mer frequency, TF over GST control)"
same,binding signal,HSF1,"1.05 fold enrichment (6-mer frequency, TF over GST control)"
same,binding signal,SPIC,"1.24 fold enrichment (6-mer frequency, TF over GST control)"
same,binding signal,ELF4,"1.37 fold enrichment (6-mer frequency, TF over GST control)"
same,binding signal,ELK4,"1.22 fold enrichment (6-mer frequency, TF over GST control)"
same,binding signal,ETV2,"1.48 fold enrichment (6-mer frequency, TF over GST control)"
same,binding signal,ELF3,"1.52 fold enrichment (6-mer frequency, TF over GST control)"
same,binding signal,CRX,"1.07 fold enrichment (6-mer frequency, TF over GST control)"

# From PMC7862700, “An all-to-all approach to the identification of sequence-specific readers for epigenetic DNA modifications on cytosine”
